The structures appear in SMILES notation. Activity calls are given as the source filed them.

The text below walks through data of PubChem BioAssay.

Assay [1] concerns PRMT1 (protein arginine N-methyltransferase 1). Nature of the assay: PRMT1 binders on small-molecule microarrays, primary screen, biochemical, small-molecule microarray, 635 nm fluorescence (AID 1088).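 Further: binding of Prmt1 protein to compounds spotted on small-molecule microarray slides.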 The settings on record: small-molecule microarray binding, higher = more signal.
Assay [2] in a line: yeast growth modulation, basal conditions, primary screen, YJM789 clinical isolate, OD600, 24 h (AID 1089).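 Further: growth of clinical yeast isolate S. cerevisiae YJM 789 seeded 1000 cells per well; test concentration not given here.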 The conditions noted are these: S. cerevisiae YJM789 growth, higher = more signal, called active from +8 up or from −8 down.
Assay [3] in a line: fission yeast growth modulation, primary screen, strain 972, OD600, 24 h, no modulator (AID 1090).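 Further: basal condition with compound alone and no growth modifier present; test concentration not given here.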 The settings on record: S. pombe 972 growth, higher = more signal, called active from +8 up or from −8 down.
Assay [4] in a line: S. cerevisiae growth modulation with rapamycin, primary screen, strain BY4716, OD600, 96 h (AID 1091). Further: test concentration not given here. The conditions noted are these: higher = more signal, called active from +8 up or from −8 down.
Assay [5] deals with Torsin-1A-interacting protein 2 (Homo sapiens) (UniProt Q8NFQ8). Nature of the assay: LULL1 binders on small-molecule microarray, primary screen, cell lysate, human LULL1 lysate, 635/667 nm fluorescence (AID 1092).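 Further: probe is lysate of COS7 cells overexpressing human LULL1; score merges per-feature 667 nm fluorescence with signal-to-noise.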 The settings on record: hLULL1 lysate binding, 635 nm fluorescence, higher = more signal.
Assay [6] can be described thus: E. coli growth modulation, two-sided OD650, primary screen, E. coli filamentation project, strain DRC41, 24 h (AID 1093).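 Further: MC1000 strain lacking acrAB efflux and sulA so SOS filamentation is blocked; test concentration not given here.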 The settings on record: OD650, 24 h, higher = more signal, called active from +8 up or from −8 down.
Assay [7] in a line: small-molecule microarray binders of probe aLefty2, primary screen, biochemical, biotinylated probe, 635/667 nm fluorescence (AID 1094).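 Further: score merges spot fluorescence near 667 nm with spot signal-to-noise ratio.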 The settings on record: higher = more signal.
Assay [8] deals with Noggin (protein binding on small-molecule microarray). Nature of the assay: Noggin binders on small-molecule microarray, primary screen, biochemical, 635/667 nm fluorescence (AID 1095).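 Further: score merges 667 nm feature fluorescence with signal to noise over triplicate slides.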 The settings on record: 635 nm fluorescence, higher = more signal.
In assay [9] the target is Neurogenic locus notch homolog protein 3 (Homo sapiens) (UniProt Q9UM47). Nature of the assay: NOTCH3 binders on small-molecule microarray, primary screen, biochemical, 635/667 nm fluorescence (AID 1096). The conditions noted are these: NOTCH3 binding, 635 nm fluorescence, higher = more signal.
A short description of assay [10]: small-molecule microarray binders of probe aEGFR, primary screen, biochemical, biotinylated probe, 635/667 nm fluorescence (AID 1097).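 Further: probe is a biotinylated anti-EGFR antibody binding compounds printed on slides; score combines fluorescence near 667 nm and signal to noise of each spot.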 The conditions noted are these: higher = more signal.
The test system of assay [11] is Plasmodium falciparum Sir2 (PF13_0152, Sir2A). Nature of the assay: pfSir2 binders on small-molecule microarrays, primary screen, biochemical, small-molecule microarray, 635 nm fluorescence (AID 1098).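 Further: score merges spot fluorescence intensity with its signal-to-noise ratio.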 The settings on record: small-molecule microarray binding, fluorescence 635 nm; higher = more signal.
Assay [12] can be described thus: small-molecule microarray binders of probe aDKK1, primary screen, biochemical, biotinylated probe, 635/667 nm fluorescence (AID 1099).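 Further: score merges 667nm spot fluorescence with signal to noise across triplicate slides; reference of the scale not given here.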 The settings on record: higher = more signal.
Assay [13] can be described thus: small-molecule microarray binders of probe aCHRDL2, primary screen, biochemical, biotinylated probe, 635/667 nm fluorescence (AID 1100). The conditions noted are these: higher = more signal.
Assay [14] is described as follows: splicing luciferase reporter signal modulators, primary screen, spliceosome inhibition project, cell-based, HEK293, splice +/- reporter (AID 1101).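 Further: HEK293 cells carrying a splicing-competent luciferase reporter gene; test concentration not given here.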 The settings on record: luminescence, 24 h, higher = more signal, called active from +8 up or from −8 down. Background: A reporter such as luciferase makes a cellular process visible.
Assay [15] has as its target Fibroblast growth factor 10 (Homo sapiens) (UniProt O15520). Nature of the assay: FGF10 binders on small-molecule microarrays, primary screen, biochemical, small-molecule microarray, 635 nm fluorescence (AID 1102). The settings on record: FGF10 binding, fluorescence 635 nm, higher = more signal.
In assay [16] the test system is glycogen synthase kinase-3 (GSK3A per assay name; protocol says GSK3B). Nature of the assay: GSK3 binders on small-molecule microarrays, primary screen, biochemical, small-molecule microarray, 635 nm fluorescence, GSK3A (AID 1103). Further: the record names both GSK3A and GSK3B. The conditions noted are these: small-molecule microarray binding, fluorescence 635 nm; higher = more signal.
In assay [17] the target is Epidermal growth factor receptor (Homo sapiens) (UniProt P00533). Nature of the assay: EGFR binders on small-molecule microarrays, primary screen, biochemical, small-molecule microarray, 635 nm fluorescence (AID 1104).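 Further: score merges 667 nm emission intensity with spot signal to noise over triplicate slides.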 The conditions noted are these: EGFR binding, higher = more signal.
In assay [18] the target is Follistatin-related protein 3 (Homo sapiens) (UniProt O95633). Nature of the assay: FSTL3 binders on small-molecule microarrays, primary screen, biochemical, small-molecule microarray, 635 nm fluorescence (AID 1105).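 Further: score merges emission near 667 nm and signal to noise per printed spot across three slides.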 The conditions noted are these: FSTL3 binding, higher = more signal.
Assay [19] deals with Dickkopf-related protein 1 (Homo sapiens) (UniProt O94907). Nature of the assay: DKK1 binders on small-molecule microarrays, primary screen, biochemical, small-molecule microarray, 635 nm fluorescence scan (AID 1106).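 Further: score merges emission near 667 nm with signal to noise over three replicate slides.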 The conditions noted are these: DKK1 binding, higher = more signal.
Assay [20] deals with Inhibin beta A chain (activin A). Nature of the assay: INHBA (activin A) binders on microarrays, primary screen, biochemical, small-molecule microarray, 635 nm fluorescence scan (AID 1107).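 Further: mouse activin A protein probed at 4.33 µg/mL on printed slides; score merges bound-protein fluorescence near 667 nm with spot signal-to-noise.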 The conditions noted are these: small-molecule microarray binding, higher = more signal.

Torsin-1A-interacting protein 2 (Homo sapiens), sequence (Q8NFQ8 whole entry, looked up): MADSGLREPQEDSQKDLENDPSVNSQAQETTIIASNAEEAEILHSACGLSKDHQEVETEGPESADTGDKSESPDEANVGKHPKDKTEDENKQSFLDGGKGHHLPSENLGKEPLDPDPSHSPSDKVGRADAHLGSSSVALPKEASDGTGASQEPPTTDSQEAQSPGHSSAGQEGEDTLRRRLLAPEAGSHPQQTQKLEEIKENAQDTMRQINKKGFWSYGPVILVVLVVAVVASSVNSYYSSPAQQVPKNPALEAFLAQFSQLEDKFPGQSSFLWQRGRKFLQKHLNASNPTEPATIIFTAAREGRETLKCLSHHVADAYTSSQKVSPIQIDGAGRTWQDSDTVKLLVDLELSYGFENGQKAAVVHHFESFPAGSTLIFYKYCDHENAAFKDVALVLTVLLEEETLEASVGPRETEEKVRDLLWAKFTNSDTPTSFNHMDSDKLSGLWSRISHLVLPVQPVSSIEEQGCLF
Epidermal growth factor receptor (Homo sapiens), sequence (P00533 whole entry, looked up): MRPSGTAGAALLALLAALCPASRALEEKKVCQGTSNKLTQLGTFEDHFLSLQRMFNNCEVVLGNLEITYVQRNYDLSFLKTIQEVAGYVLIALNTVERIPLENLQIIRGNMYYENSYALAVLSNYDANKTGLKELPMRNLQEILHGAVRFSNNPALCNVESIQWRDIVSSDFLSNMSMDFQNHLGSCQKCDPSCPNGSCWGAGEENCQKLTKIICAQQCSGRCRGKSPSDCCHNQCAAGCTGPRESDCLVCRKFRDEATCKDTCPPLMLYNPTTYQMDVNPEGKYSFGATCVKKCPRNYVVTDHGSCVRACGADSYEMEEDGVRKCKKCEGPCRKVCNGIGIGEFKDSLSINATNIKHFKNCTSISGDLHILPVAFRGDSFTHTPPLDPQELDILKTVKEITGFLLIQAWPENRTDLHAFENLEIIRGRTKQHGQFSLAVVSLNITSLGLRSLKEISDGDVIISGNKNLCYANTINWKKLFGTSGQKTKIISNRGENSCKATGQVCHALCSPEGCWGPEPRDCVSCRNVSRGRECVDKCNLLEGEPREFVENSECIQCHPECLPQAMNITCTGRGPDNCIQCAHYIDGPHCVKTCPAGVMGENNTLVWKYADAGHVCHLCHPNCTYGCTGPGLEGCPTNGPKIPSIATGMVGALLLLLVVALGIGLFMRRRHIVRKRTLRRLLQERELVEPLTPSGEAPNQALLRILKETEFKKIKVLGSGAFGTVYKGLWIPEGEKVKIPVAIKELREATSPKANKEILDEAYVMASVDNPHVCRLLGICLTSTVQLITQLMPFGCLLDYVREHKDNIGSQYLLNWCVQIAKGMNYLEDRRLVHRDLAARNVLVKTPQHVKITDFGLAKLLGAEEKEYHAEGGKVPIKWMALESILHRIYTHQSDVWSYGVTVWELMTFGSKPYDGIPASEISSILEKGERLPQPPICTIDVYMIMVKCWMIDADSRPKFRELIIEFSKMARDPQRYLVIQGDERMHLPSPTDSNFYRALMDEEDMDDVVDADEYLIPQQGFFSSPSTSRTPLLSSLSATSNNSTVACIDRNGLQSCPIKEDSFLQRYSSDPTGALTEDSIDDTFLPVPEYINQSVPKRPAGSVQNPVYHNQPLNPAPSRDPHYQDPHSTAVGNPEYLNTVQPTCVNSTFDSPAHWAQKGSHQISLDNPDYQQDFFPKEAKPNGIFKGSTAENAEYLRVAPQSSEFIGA
Fibroblast growth factor 10 (Homo sapiens), sequence (O15520 whole entry, looked up): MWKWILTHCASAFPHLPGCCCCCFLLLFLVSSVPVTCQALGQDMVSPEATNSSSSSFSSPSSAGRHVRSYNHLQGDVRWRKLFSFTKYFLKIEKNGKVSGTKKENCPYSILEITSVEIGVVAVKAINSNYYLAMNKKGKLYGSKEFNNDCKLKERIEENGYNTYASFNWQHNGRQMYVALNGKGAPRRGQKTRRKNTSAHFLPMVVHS
Follistatin-related protein 3 (Homo sapiens), sequence (O95633 whole entry, looked up): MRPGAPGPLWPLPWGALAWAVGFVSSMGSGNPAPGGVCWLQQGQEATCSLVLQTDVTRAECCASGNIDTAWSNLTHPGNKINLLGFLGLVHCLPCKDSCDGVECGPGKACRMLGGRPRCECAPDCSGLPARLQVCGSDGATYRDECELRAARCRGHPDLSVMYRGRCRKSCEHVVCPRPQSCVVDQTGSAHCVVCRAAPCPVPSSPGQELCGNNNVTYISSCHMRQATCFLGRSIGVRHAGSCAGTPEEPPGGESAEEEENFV
Dickkopf-related protein 1 (Homo sapiens), sequence (O94907 whole entry, looked up): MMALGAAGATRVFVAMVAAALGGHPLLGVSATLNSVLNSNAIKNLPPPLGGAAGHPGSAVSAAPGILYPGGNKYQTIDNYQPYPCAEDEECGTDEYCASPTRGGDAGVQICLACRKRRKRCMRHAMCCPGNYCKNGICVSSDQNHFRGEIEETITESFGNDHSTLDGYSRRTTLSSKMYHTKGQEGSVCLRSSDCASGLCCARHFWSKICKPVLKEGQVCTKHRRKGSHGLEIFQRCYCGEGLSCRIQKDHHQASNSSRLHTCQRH
Neurogenic locus notch homolog protein 3 (Homo sapiens), sequence (Q9UM47 whole entry, looked up): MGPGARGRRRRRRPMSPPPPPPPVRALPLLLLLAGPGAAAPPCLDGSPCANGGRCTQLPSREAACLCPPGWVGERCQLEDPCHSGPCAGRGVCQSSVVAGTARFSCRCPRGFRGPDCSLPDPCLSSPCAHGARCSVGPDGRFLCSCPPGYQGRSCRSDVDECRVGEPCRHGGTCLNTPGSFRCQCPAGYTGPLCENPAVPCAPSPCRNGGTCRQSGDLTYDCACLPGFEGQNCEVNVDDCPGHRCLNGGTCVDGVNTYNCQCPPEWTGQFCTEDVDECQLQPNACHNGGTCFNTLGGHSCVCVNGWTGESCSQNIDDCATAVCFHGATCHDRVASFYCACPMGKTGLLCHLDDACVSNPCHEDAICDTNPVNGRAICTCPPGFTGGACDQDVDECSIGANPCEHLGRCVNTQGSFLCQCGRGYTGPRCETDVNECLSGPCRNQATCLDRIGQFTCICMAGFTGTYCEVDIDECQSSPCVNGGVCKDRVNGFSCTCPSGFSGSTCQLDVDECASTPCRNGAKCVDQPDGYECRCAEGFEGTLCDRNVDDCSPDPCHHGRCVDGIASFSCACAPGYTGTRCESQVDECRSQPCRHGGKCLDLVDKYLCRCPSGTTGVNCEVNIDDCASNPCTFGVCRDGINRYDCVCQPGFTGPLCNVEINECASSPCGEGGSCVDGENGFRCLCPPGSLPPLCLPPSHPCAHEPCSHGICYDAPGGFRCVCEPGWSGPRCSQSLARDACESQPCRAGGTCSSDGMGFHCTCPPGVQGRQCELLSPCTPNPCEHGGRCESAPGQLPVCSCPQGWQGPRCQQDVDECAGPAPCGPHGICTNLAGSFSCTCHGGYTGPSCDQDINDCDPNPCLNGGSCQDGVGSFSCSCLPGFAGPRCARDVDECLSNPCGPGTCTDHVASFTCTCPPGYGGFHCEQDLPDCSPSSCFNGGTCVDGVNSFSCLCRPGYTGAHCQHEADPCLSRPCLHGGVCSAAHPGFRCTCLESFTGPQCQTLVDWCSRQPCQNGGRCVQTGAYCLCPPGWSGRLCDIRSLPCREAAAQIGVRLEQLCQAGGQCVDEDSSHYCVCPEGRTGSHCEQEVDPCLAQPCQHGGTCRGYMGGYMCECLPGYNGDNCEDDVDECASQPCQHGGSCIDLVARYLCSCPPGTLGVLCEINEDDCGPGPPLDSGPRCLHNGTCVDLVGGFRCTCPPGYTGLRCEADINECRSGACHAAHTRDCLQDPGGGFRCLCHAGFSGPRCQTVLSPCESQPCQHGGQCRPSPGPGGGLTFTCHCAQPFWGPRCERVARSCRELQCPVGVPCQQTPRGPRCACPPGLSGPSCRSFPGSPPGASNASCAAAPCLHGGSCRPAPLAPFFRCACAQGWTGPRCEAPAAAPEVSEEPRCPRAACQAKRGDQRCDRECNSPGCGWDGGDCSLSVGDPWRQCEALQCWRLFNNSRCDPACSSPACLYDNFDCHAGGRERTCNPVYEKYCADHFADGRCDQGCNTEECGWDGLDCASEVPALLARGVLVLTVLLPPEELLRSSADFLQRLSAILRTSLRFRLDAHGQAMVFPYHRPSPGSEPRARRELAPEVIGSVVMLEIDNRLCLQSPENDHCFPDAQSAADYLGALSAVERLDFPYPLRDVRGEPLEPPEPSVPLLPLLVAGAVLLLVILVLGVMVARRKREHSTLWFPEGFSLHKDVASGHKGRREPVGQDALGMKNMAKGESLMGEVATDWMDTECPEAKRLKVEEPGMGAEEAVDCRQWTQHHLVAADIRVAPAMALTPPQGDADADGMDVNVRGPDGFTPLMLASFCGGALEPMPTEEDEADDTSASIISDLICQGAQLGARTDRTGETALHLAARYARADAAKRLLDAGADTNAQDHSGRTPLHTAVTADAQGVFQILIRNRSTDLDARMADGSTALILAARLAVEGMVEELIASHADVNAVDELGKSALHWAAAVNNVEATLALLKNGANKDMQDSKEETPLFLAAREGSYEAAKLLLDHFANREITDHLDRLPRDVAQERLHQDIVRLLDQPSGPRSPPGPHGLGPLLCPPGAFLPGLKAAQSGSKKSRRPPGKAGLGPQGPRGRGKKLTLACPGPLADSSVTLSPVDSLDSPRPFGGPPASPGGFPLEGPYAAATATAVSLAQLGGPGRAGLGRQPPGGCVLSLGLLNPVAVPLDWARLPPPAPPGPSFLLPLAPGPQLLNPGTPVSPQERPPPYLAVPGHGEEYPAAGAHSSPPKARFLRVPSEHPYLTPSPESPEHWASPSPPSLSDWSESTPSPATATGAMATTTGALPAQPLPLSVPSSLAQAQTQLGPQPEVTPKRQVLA

For the compound `CCOC(=O)[C@H](CC(C)C)NC(=O)CCC1CC(OC(=O)NCCc2ccc(F)cc2)CC2(CCCC(COC(=O)NCCc3ccccc3OC)O2)O1` (stereo not given in full), the composite z-score is 1.15 in [1]; 1.73 in assay [5]; -0.19 in [7]; 0.718 in assay [8]; 1.12 in assay [9]; 0.0004 in assay [10]. Moreover, the composite z-score is 0.82 in assay [11]; -0.186 in assay [12]; -0.313 in assay [13]; 0.768 in assay [15]; 0.773 in assay [16]; 0.603 in assay [17]. In addition, the values for the composite z-score in assay [18], in assay [19] and in assay [20] were 0.744, 0.526 and -0.0274, respectively. In addition, the z-score was 0.217 (inactive) in [2]; 1.02 (inactive) in assay [3]; 0.471 (inactive) in assay [4]; -0.0351 (inactive) in [6]; -0.135 (inactive) in [14].

Regarding `CCOC(=O)NN=C1C[C@@H](O)[C@@H](O)[C@@H]2[C@@H]3C(=O)N(c4cccc(Oc5ccccc5)c4)C(=O)[C@@H]3CC[C@@H]12`, the composite z-score in [1] is -0.037; in assay [5] it was 1.26; in assay [7] it was -0.335; in assay [8], 0.918; in assay [9], -0.362; in [10], -0.163. For the same compound, the composite z-score in [11] was 0.933; in assay [12] it was -0.27; in [13], -0.187; in assay [15], 1.13; in assay [16], -0.652; in assay [17], 0.164. Besides, the results for the composite z-score in [18], in assay [19] and in assay [20] were -0.329, -0.313 and -0.237, respectively. The z-score in assay [2] was -0.73 (inactive); in assay [3], 0.385 (inactive); in assay [4], -0.869 (inactive); in [6], 0.205 (inactive); in assay [14], 0.0999 (inactive).

For the compound `CCOC(=O)[C@H](Cc1ccccc1)NC(=O)CCC1CC(OC(=O)NCCc2ccc(F)cc2)CC2(CCCC(COC(=O)NCCOC)O2)O1` (stereo not given in full), the composite z-score was 1.46 in assay [1]; 1.73 in assay [5]; -0.147 in [7]; 0.325 in [8]; 0.796 in assay [9]; 0.153 in assay [10]. The composite z-score in assay [11] is 0.637; in assay [12] it was 0.765; in assay [13], -0.504; in assay [15], 0.984; in [16], 0.614; in [17] it was 0.856. Besides, the composite z-score stood at 0.969 in assay [18], 1.13 in assay [19] and 0.163 in [20]. Also, the z-score in assay [2] is 0.197 (inactive); in assay [3], 0.143 (inactive); in [4], -0.16 (inactive); in assay [6] it was 0.769 (inactive); in [14], 0.371 (inactive).

Regarding `O=C(NN=C1C[C@@H](O)[C@@H](O)[C@@H]2[C@@H]3C(=O)N(C4CCCCC4)C(=O)[C@@H]3CC[C@H]12)OCc1ccccc1`, the composite z-score in assay [1] was -0.511; in assay [5], 0.352; in assay [7], -0.0239; in [8] it was -0.177; in [9] it was -0.0963; in assay [10] it was -0.0461. The composite z-score in assay [11] is 0.0222; in [12], 0.691; in assay [13], 1.07; in assay [15] it was 0.836; in assay [16], 0.0816; in [17], 0.554. Further, the composite z-score in [18] is -0.483; in assay [19], -0.504; in assay [20], -0.0726. Also, the z-score in assay [2] was 0.298 (inactive); in assay [3], 0.267 (inactive); in [4], 0.799 (inactive); in assay [6] it was -0.0442 (inactive); in assay [14], -0.177 (inactive).

`COC(=O)CC=C[C@@H](C)[C@@H]1C=C[C@H](O)[C@@H](CO)O1`: the composite z-score is -0.266 in [1]; 0.296 in [5]; -0.177 in assay [7]; 0.381 in assay [8]; 0.601 in [9]; -0.338 in assay [10]. Besides, the composite z-score in [11] is 0.146; in assay [12], -0.0367; in assay [13], -0.48; in [15] it was 0.666; in [16], 0.753; in [17], 0.369. In addition, the results for the composite z-score in assay [18], in assay [19] and in assay [20] were 0.559, 1.15 and 0.165, respectively. The z-score in [2] is 0.773 (inactive); in [3] it was 1.08 (inactive); in assay [4], 0.531 (inactive); in [6], 0.426 (inactive); in assay [14], -0.593 (inactive).

As for `O=C1[C@H]2[C@H]3[C@H](O)[C@H](O)CC(=NO[C@@H]4O[C@H](CO)[C@@H](O)[C@H](O)[C@H]4O)[C@H]3CC[C@H]2C(=O)N1c1cccc(Oc2ccccc2)c1`, the composite z-score was 0.69 in assay [1]; 0.543 in assay [5]; -0.253 in [7]; 0.329 in assay [8]; 0.861 in assay [9]; -0.0549 in assay [10]. In addition, the composite z-score is 0.0739 in assay [11]; -0.187 in assay [12]; -0.478 in [13]; 0.73 in assay [15]; 0.67 in [16]; 0.508 in [17]. For the same compound, the composite z-score in assay [18] was 0.598; in assay [19] it was 0.71; in assay [20], -0.204. The z-score in assay [2] was -0.513 (inactive); in assay [3], 0.0816 (inactive); in [4] it was -0.642 (inactive); in [6] it was 0.563 (inactive); in assay [14], 0.0512 (inactive).

`O=C1[C@H]2[C@H]3[C@H](O)[C@H](O)CC(=NOCc4ccccc4)[C@H]3CC[C@H]2C(=O)N1Cc1ccc2c(c1)OCO2`: the composite z-score in assay [1] is 0.437; in assay [5], 1.1; in assay [7], -0.0766; in assay [8], 0.273; in [9] it was 0.546; in [10], 0.0102. Also, the composite z-score was 0.297 in assay [11]; -0.208 in assay [12]; -0.424 in assay [13]; 0.322 in assay [15]; 0.238 in [16]; 0.338 in assay [17]. In addition, the composite z-score in [18] was found to be 0.534; in assay [19], 0.582; in assay [20] it was 0.157. Further, the z-score in assay [2] is -0.627 (inactive); in assay [3], -0.674 (inactive); in [4], -1.53 (inactive); in assay [6] it was 1.26 (inactive); in assay [14], 0.889 (inactive).

As for `C[C@@H]1NC(=O)[C@@H](C)COC(=O)[C@H](C)NC(=O)[C@@H](C)COC1=O`, the composite z-score in assay [1] is 0.455; in assay [5] it was 1.03; in [7], -0.0186; in assay [8], 0.79; in assay [9], -0.0611; in assay [10], 0.132. In addition, the composite z-score is 0.429 in assay [11]; -0.23 in assay [12]; -0.0595 in assay [13]; 0.765 in [15]; 0.642 in [16]; 0.401 in assay [17]. Besides, the composite z-score was 1.15 in assay [18], 0.769 in [19] and -0.772 in [20]. Further, the z-score is -0.335 (inactive) in assay [2]; -0.924 (inactive) in assay [3]; -1.94 (inactive) in [4]; -0.0698 (inactive) in assay [6]; -1.35 (inactive) in assay [14].

`CCC=CCCC(OC(=O)c1ccc(Br)cc1)C1=CCCCC1=O` (stereo not given): the composite z-score in assay [1] is 1.33; in assay [5], 1.35; in assay [7], -0.0018; in assay [8], 0.493; in assay [9] it was 0.554; in assay [10], -0.0187. Also, the composite z-score in assay [11] is 0.964; in assay [12], -0.305; in assay [13] it was 0.457; in assay [15], 0.681; in [16] it was 0.166; in assay [17], 0.718. The composite z-score in assay [18] was determined as 1.05; in assay [19], 0.592; in assay [20], 1.55. The z-score in assay [2] was -1.32 (inactive); in assay [3] it was -5.44 (inactive); in [4] it was -2.98 (inactive); in assay [6], -0.133 (inactive); in assay [14], 0.798 (inactive).
